Measurements: article PMC7862700, “An all-to-all approach to the identification of sequence-specific readers for epigenetic DNA modifications on cytosine”

Key:
Assay in all cases: DAPPL (digital affinity profiling via proximity ligation, sequencing); 10 mM Tris-HCl pH 7.5, 50 mM NaCl, 1 mM DTT, 4% glycerol, room temperature, 30 min; GST-TFs on glutathione beads, 16-mer random dsDNA library, 0.1% formaldehyde crosslink after washing; high values mean tight binding
Details in all cases: protein: recombinant; tags: N-terminal GST; dsDNA, one strand shown
[1] = biological target: T1, FLI1 (Homo sapiens, UniProt Q01543 1-452)
T1 sequence: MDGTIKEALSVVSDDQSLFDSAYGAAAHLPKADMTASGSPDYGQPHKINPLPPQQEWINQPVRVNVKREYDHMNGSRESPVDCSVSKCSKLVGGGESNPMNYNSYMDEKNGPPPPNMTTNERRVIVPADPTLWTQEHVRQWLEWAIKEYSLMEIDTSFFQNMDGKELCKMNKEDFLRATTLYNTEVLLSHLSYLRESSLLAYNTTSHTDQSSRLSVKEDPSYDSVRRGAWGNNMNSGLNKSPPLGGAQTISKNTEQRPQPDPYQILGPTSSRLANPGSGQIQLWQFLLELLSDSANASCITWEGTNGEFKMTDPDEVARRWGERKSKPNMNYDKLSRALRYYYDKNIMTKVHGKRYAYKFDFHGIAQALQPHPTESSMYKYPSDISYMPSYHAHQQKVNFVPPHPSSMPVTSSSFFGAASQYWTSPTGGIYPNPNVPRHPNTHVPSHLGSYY
Procedure, shortened: (§1)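 Pools were built from human transcription factors expressed in yeast as GST fusions, captured on glutathione beads and DNA-barcoded, along with a tag-only sample. Incubation with 200 nmole of a 16-mer random double-stranded DNA library lasted 30 min at room temperature in Tris/NaCl/DTT/glycerol buffer, and was followed by washing, 0.1% formaldehyde crosslinking, proximity ligation, PCR amplification and Illumina NextSeq500 sequencing. Binding signal is the quotient of each hexamer's read frequency for a factor and its frequency for the tag-only sample.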

[2] = biological target: T2, ELK1 (Homo sapiens, UniProt P19419 1-428)
T2 sequence: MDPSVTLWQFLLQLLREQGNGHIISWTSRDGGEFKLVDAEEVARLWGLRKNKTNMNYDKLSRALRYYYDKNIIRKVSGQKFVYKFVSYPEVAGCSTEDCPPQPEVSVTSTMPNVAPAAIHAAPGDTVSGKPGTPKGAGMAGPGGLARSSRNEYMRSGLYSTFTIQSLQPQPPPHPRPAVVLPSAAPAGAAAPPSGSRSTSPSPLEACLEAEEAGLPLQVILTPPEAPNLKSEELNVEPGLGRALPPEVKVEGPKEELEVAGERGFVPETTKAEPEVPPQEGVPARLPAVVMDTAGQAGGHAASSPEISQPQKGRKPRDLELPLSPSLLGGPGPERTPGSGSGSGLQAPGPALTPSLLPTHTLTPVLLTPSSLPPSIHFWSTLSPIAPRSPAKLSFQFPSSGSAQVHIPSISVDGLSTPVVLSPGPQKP
Procedure, shortened: as §1

[3] = biological target: T3, ERG (Homo sapiens, UniProt P11308 1-479)
T3 sequence: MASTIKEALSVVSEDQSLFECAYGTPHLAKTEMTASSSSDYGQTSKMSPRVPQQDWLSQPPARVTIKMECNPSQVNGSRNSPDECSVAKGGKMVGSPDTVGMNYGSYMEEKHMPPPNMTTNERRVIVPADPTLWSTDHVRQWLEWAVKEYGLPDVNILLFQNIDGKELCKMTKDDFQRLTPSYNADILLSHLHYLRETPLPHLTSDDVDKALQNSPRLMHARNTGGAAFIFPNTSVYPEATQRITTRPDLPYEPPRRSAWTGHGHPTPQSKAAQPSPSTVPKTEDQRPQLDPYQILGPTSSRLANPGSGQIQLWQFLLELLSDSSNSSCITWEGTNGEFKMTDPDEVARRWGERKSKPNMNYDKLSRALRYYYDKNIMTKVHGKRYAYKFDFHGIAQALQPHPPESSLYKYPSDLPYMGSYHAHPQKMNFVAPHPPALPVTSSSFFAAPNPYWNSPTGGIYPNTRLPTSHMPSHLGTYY
Procedure, shortened: as §1

[4] = biological target: ELF1 (Homo sapiens, UniProt P32519 1-619)
Procedure, shortened: as §1

[5] = biological target: T4, EHF (Homo sapiens, UniProt Q9NZC4 1-300)
T4 sequence: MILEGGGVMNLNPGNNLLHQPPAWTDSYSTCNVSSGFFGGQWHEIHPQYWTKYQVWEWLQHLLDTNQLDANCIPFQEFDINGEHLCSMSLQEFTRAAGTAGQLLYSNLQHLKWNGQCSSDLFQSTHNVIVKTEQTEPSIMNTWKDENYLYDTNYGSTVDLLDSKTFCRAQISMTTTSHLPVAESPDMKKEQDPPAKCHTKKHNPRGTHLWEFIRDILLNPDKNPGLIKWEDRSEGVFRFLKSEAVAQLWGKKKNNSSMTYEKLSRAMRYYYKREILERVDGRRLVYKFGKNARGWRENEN
Procedure, shortened: as §1

[6] = biological target: SPI1 (Homo sapiens, UniProt P17947 1-270)
Procedure, shortened: as §1

[7] = biological target: SPIB (Homo sapiens, UniProt Q01892 1-262)
Procedure, shortened: as §1

[8] = biological target: T5, ELK3 (Homo sapiens, UniProt P41970 1-407)
T5 sequence: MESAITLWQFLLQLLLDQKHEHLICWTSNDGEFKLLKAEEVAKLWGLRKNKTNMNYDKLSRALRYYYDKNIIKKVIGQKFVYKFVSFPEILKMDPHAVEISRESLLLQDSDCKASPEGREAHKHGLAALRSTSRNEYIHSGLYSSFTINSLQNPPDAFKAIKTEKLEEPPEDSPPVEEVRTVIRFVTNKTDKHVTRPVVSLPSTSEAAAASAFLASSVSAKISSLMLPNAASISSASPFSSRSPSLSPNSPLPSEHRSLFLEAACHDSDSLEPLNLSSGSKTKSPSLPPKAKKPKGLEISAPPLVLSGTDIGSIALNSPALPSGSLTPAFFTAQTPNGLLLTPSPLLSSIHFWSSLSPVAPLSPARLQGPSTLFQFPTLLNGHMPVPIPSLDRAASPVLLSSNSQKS
Procedure, shortened: as §1

[9] = biological target: T6, GABPA (Homo sapiens, UniProt Q06546 1-454)
T6 sequence: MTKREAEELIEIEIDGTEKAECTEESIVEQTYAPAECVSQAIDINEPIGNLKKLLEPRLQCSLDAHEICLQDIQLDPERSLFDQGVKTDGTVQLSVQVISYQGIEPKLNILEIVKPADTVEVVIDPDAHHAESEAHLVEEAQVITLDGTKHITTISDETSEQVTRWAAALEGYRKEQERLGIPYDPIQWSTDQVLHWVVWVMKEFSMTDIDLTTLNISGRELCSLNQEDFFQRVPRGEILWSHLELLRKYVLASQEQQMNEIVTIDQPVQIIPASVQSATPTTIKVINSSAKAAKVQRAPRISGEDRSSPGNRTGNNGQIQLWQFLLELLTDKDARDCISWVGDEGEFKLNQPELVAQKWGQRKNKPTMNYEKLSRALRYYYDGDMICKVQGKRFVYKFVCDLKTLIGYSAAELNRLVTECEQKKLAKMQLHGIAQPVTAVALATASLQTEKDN
Procedure, shortened: as §1

Chain of SPIB (Q01892 whole entry): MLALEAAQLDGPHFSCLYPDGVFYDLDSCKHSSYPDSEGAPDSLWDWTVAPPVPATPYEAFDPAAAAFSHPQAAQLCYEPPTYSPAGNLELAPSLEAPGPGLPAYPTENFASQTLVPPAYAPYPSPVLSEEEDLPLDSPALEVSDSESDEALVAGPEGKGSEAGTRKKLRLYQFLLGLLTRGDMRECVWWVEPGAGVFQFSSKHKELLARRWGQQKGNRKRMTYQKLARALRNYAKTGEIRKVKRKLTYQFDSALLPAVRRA
Chain of ELF1 (P32519 whole entry): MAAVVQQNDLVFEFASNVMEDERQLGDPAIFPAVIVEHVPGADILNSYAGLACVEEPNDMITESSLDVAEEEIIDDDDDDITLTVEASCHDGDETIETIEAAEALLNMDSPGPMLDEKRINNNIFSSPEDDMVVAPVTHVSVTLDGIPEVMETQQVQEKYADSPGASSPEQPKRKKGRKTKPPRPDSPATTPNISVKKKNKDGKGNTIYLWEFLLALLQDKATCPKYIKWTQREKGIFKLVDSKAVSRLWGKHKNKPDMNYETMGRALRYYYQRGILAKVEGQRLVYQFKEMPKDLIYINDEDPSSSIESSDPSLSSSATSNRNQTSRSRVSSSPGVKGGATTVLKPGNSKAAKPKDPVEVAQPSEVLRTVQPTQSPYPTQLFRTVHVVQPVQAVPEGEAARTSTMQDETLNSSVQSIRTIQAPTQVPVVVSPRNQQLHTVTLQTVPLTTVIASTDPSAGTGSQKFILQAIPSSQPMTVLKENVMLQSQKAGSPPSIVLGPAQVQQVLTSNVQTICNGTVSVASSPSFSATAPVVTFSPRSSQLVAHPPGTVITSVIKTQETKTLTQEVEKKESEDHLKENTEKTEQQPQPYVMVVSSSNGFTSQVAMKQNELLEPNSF

TTCGCG
binding signal [1]: 1.13 fold enrichment (6-mer frequency, TF over GST control)
binding signal [2]: 1.07 fold enrichment (6-mer frequency, TF over GST control)
binding signal [3]: 1.08 fold enrichment (6-mer frequency, TF over GST control)
binding signal [4]: 1.14 fold enrichment (6-mer frequency, TF over GST control)
binding signal [5]: 1.21 fold enrichment (6-mer frequency, TF over GST control)
binding signal [6]: 1.18 fold enrichment (6-mer frequency, TF over GST control)
binding signal [7]: 1.14 fold enrichment (6-mer frequency, TF over GST control)
binding signal [8]: 1.15 fold enrichment (6-mer frequency, TF over GST control)

ATAGGT
binding signal [1]: 1.08 fold enrichment (6-mer frequency, TF over GST control)
binding signal [2]: 1.01 fold enrichment (6-mer frequency, TF over GST control)
binding signal [3]: 1.01 fold enrichment (6-mer frequency, TF over GST control)
binding signal [5]: 1.04 fold enrichment (6-mer frequency, TF over GST control)
binding signal [6]: 1.01 fold enrichment (6-mer frequency, TF over GST control)
binding signal [7]: 1.04 fold enrichment (6-mer frequency, TF over GST control)

TCATGA
binding signal [1]: 1.12 fold enrichment (6-mer frequency, TF over GST control)
binding signal [2]: 1 fold enrichment (6-mer frequency, TF over GST control)
binding signal [9]: 1.18 fold enrichment (6-mer frequency, TF over GST control)
binding signal [4]: 1.03 fold enrichment (6-mer frequency, TF over GST control)
binding signal [5]: 1.07 fold enrichment (6-mer frequency, TF over GST control)
binding signal [8]: 1.05 fold enrichment (6-mer frequency, TF over GST control)

ACCGAA
binding signal [1]: 1.09 fold enrichment (6-mer frequency, TF over GST control)
binding signal [2]: 1.04 fold enrichment (6-mer frequency, TF over GST control)
binding signal [9]: 1.05 fold enrichment (6-mer frequency, TF over GST control)
binding signal [4]: 1.11 fold enrichment (6-mer frequency, TF over GST control)
binding signal [5]: 1 fold enrichment (6-mer frequency, TF over GST control)
binding signal [6]: 1.06 fold enrichment (6-mer frequency, TF over GST control)
binding signal [7]: 1.01 fold enrichment (6-mer frequency, TF over GST control)
binding signal [8]: 1.01 fold enrichment (6-mer frequency, TF over GST control)

TCACAG
binding signal [1]: 1.09 fold enrichment (6-mer frequency, TF over GST control)
binding signal [2]: 1.15 fold enrichment (6-mer frequency, TF over GST control)
binding signal [9]: 1.1 fold enrichment (6-mer frequency, TF over GST control)
binding signal [4]: 1.06 fold enrichment (6-mer frequency, TF over GST control)
binding signal [5]: 1.02 fold enrichment (6-mer frequency, TF over GST control)
binding signal [7]: 1.09 fold enrichment (6-mer frequency, TF over GST control)
binding signal [8]: 1.01 fold enrichment (6-mer frequency, TF over GST control)

ACACCA
binding signal [1]: 1.01 fold enrichment (6-mer frequency, TF over GST control)
binding signal [2]: 1.15 fold enrichment (6-mer frequency, TF over GST control)
binding signal [3]: 1.01 fold enrichment (6-mer frequency, TF over GST control)
binding signal [4]: 1.05 fold enrichment (6-mer frequency, TF over GST control)
binding signal [5]: 1.04 fold enrichment (6-mer frequency, TF over GST control)

AAAAGT
binding signal [1]: 1.02 fold enrichment (6-mer frequency, TF over GST control)
binding signal [2]: 1.1 fold enrichment (6-mer frequency, TF over GST control)
binding signal [9]: 1.08 fold enrichment (6-mer frequency, TF over GST control)
binding signal [4]: 1.01 fold enrichment (6-mer frequency, TF over GST control)
binding signal [5]: 1.1 fold enrichment (6-mer frequency, TF over GST control)
binding signal [6]: 1.06 fold enrichment (6-mer frequency, TF over GST control)
binding signal [7]: 1.12 fold enrichment (6-mer frequency, TF over GST control)
binding signal [8]: 1.06 fold enrichment (6-mer frequency, TF over GST control)

GCTGAC
binding signal [1]: 1.17 fold enrichment (6-mer frequency, TF over GST control)
binding signal [2]: 1.1 fold enrichment (6-mer frequency, TF over GST control)
binding signal [9]: 1.04 fold enrichment (6-mer frequency, TF over GST control)
binding signal [4]: 1.16 fold enrichment (6-mer frequency, TF over GST control)
binding signal [5]: 1.21 fold enrichment (6-mer frequency, TF over GST control)
binding signal [6]: 1.04 fold enrichment (6-mer frequency, TF over GST control)
binding signal [7]: 1.12 fold enrichment (6-mer frequency, TF over GST control)
binding signal [8]: 1.13 fold enrichment (6-mer frequency, TF over GST control)
